Unmarked numbers belong to inactive results. Records with an inconclusive call do not appear. Active and inactive are the calls of the source. Unless noted, calls come from the whole dose curve; as a rule, active = well fitted curve in the direction sought with a large enough effect in the repeat runs; inconclusive = weak or mixed curves; inactive = no such curve, though single readings can be large; an effect the other way counts as inactive or inconclusive.

The target of assay [1] is Thyrotropin-releasing hormone receptor (Homo sapiens) (UniProt P34981). The assay can be described thus: qHTS assay to identify small molecule agonists of the thyrotropin-releasing hormone receptor (TRHR) signaling pathway (AID 1346891; calls by dose curve;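 note: HEK293 cells expressing TRHR with calcium dye readout; series mostly up to about 58 µM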). A digest of the protocol:
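Kinetic fluorescence (3 min, 1 s intervals) reported intracellular calcium after compound transfer onto TRHR-Hek293 cells pre-loaded with dye for 2 h at 37 °C.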

Assay [2] is described as follows: Human pregnane X receptor (PXR) small molecule agonists, qHTS cell viability counter screen (AID 1346977). Note: nearly all actives have a fitted effect of over 50% in size. A digest of the protocol:
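HepG2 cells stably carrying the PXR-Luc reporter are cultured with 5% charcoal-stripped FBS and treated with compounds for 24hr. CellTiter-Fluor is added at 23hr and fluorescence is read after 1hr.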

A short description of assay [3]: Caspase-3/7 induction in HepG2 cells by small molecules, qHTS assay (AID 1346978). Note: nearly all actives have a fitted effect of over 15% in size. Summed up:
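Wild-type HepG2 cells, 2,000/well, settled 5 hr at 37 C and 5% CO2, then compound-treated for 17 hr; caspase-3/7 activity read by luminescent Caspase-Glo 3/7 after 30 min at room temperature.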

Assay [4] is described as follows: Caspase-3/7 induction in CHO-K1 cells by small molecules, qHTS cell viability counter screen (AID 1346979). Note: nearly all actives have a fitted effect of over 35% in size. A digest of the protocol:
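Seeding: 1,500 CHO-K1 cells/well. Rest: 5hr, 37C. Treatment: compounds in DMSO, 16hr. Read: CellTiter-Fluor, 1hr, fluorescence.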

Assay [5] in a line: Caspase-3/7 induction in CHO-K1 cells by small molecules, qHTS assay (AID 1346980). Note: nearly all actives have a fitted effect of over 15% in size. Summed up:
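Wild-type CHO-K1 cells exposed to compounds for 17hr at 37 C, 5% CO2. Caspase-3/7 activity then measured by Caspase-Glo 3/7 luminescence after 30min at room temperature.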

Assay [6] can be described thus: Caspase-3/7 induction in HepG2 cells by small molecules, qHTS cell viability counter screen (AID 1346981). Note: series mostly up to about 92 µM; nearly all actives have a fitted effect of over 30% in size. Summed up: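 Wild-type HepG2 cells (2,000/well) were allowed to settle for 5 hr at 37 C, 5% CO2, then dosed with compounds in DMSO by pin transfer. After 16 hr at 37 C, CellTiter-Fluor was added and fluorescence read 1 hr later.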
For assay [7], the target named is Nuclear receptor subfamily 1 group I member 2 (Homo sapiens) (UniProt O75469). Description: Human pregnane X receptor (PXR) small molecule agonists, qHTS assay (AID 1346982). Note: nearly all actives have a fitted effect of over 35% in size. Note: potency is the fitted concentration of half-maximal effect. Summed up:
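PXR-Luc HepG2 cells (CYP3A4 promoter-driven luciferase) were seeded in medium with 5% charcoal-stripped FBS, left 5 hr at 37 C, then exposed to compounds in DMSO for 24 hr. Luminescence was read after ONE-Glo addition.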

Assay [8] addresses Cytochrome P450 2D6 (Homo sapiens) (UniProt P10635). Description: Cytochrome P450 Family 2 Subfamily D Member 6 (CYP2D6) small molecule antagonists: luciferase reporter qHTS assay (AID 1671196). Note: series mostly up to about 120 µM; nearly all actives have a fitted effect of over 50% in size. Summed up:
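CYP2D6 enzyme–substrate mix was held with compound for 10 min at room temperature, then NADPH regeneration solution was added and the reaction ran 1 h at room temperature. Luciferin product was detected by luminescence after 20 min with detection reagent.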

For assay [9], the target named is Voltage-gated inwardly rectifying potassium channel KCNH2 (Homo sapiens) (UniProt Q12809). Description: Human Ether-a-go-go-Related Gene (hERG) channel small molecule antagonists: fluorescence cell-based qHTS assay (AID 1671200). Note: nearly all actives have a fitted effect of over 50% in size. Note: potency is the fitted concentration of half-maximal effect. Summed up: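 First, 1000 cells per well are seeded and cultured overnight at 37 C. Next, FluxOR II dye is loaded for 1 h at room temperature, protected from light. After 10 more minutes, stimulus is added and fluorescence is read.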
Chain of Voltage-gated inwardly rectifying potassium channel KCNH2 (Homo sapiens) (Q12809 whole entry, looked up): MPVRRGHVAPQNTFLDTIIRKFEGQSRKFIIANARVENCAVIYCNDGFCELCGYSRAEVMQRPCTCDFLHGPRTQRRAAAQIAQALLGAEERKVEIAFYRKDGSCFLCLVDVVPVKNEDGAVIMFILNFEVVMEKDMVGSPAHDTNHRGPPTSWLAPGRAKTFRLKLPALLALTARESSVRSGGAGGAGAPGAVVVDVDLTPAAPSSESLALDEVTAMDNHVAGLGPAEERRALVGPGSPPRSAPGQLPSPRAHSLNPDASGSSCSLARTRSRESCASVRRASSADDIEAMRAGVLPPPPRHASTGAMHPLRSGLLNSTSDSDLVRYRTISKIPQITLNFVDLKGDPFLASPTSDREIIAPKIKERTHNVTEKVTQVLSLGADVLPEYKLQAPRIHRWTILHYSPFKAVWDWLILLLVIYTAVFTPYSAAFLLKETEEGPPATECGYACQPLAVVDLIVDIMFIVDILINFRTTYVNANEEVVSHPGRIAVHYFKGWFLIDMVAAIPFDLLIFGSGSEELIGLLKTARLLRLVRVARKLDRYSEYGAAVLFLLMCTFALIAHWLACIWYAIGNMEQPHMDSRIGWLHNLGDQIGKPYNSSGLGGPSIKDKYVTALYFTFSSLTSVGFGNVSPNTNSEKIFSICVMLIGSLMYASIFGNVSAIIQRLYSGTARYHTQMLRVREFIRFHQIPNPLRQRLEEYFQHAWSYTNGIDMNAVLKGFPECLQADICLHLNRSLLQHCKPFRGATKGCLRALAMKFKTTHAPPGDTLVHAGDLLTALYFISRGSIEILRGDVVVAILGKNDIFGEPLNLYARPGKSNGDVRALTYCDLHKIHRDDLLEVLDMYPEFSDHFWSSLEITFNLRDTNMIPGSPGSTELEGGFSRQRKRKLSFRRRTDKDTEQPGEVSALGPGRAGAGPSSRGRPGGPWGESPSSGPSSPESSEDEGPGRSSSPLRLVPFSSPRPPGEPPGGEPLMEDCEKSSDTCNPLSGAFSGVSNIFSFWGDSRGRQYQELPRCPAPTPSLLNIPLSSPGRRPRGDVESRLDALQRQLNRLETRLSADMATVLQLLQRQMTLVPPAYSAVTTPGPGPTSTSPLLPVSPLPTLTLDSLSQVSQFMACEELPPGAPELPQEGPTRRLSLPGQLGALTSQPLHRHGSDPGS

Assay [10] has as its target Cytochrome P450 3A4 (Homo sapiens) (UniProt P08684). The assay can be described thus: Cytochrome P450 Family 3 Subfamily A Member 4 (CYP3A4) small molecule antagonists: luciferase reporter qHTS assay (AID 1671201). Note: series mostly up to about 120 µM; nearly all actives have a fitted effect of over 50% in size. Summed up: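 Enzyme and proluciferin substrate are mixed with test chemicals for 10 min, then NADPH regeneration system drives turnover for 1 h at room temperature. A detection reagent halts the reaction; luminescence after 20 min gives relative activity.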

Assay [11] deals with Cytochrome P450 2C19 (Homo sapiens) (UniProt P33261). The assay can be described thus: Cytochrome P450 Family 2 Subfamily C Member 19 (CYP2C19) small molecule antagonists: luciferase reporter qHTS assay (AID 1671197). Note: nearly all actives have a fitted effect of over 65% in size. Note: potency is the fitted concentration of half-maximal effect. Summed up: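 Luminescent readout of CYP2C19 activity: luciferin product detected 20 min after adding detection reagent. Before that, compound and enzyme-substrate mix preincubated 10 min at room temperature; NADPH-regenerating system started a 1 h, 37C reaction. Ketoconazole as positive control.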
Chain of Cytochrome P450 2C19 (Homo sapiens) (P33261 whole entry, looked up): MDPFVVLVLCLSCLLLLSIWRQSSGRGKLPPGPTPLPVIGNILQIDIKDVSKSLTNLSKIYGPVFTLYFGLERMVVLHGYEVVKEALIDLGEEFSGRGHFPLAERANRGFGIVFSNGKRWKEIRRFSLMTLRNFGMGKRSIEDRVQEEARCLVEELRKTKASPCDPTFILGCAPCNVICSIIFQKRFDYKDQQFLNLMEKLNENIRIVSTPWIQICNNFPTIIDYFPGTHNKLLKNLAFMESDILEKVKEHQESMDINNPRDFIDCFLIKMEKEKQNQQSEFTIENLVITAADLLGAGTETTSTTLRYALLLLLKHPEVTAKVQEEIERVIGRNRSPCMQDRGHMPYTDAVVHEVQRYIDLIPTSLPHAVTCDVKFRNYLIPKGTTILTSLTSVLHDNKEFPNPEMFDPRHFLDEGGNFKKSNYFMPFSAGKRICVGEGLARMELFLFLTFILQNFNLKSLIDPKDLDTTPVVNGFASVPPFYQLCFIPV

The target of assay [12] is Cytochrome P450 2C9 (Homo sapiens) (UniProt P11712). Description: Cytochrome P450 Family 2 Subfamily C Member 9 (CYP2C9) small molecule antagonists: luciferase reporter qHTS assay (AID 1671198). Note: nearly all actives have a fitted effect of over 50% in size. Note: potency is the fitted concentration of half-maximal effect. Summed up:
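P450-Glo proluciferin substrate with CYP2C9 enzyme; 10 min RT preincubation, then NADPH regeneration 1 h at 37C; luciferin detection reagent 20 min RT, luminescence in relative luminescence units.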

Assay [13] has as its target Cytochrome P450 1A2 (Homo sapiens) (UniProt P05177). Description: Cytochrome P450 Family 1 Subfamily A Member 2 (CYP1A2) small molecule antagonists: luciferase reporter qHTS assay (AID 1671199). Note: nearly all actives have a fitted effect of over 50% in size. Note: potency is the fitted concentration of half-maximal effect. A digest of the protocol:
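Human CYP1A2 activity measured with a P450-Glo proluciferin substrate; compounds in DMSO preincubated 10 min at room temperature with enzyme-substrate mix, then NADPH regeneration system added for 1 h. Luciferin detection reagent, 20 min, luminescence read.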

For assay [14], the target named is Nuclear receptor subfamily 1 group I member 2 (Homo sapiens) (UniProt O75469). Description: CYP3A4 induction through human pregnane X receptor (PXR) by small molecules, qHTS assay (AID 1346984). Note: nearly all actives have a fitted effect of over 40% in size. Summed up: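 DPX-2 cells (HepG2 co-transfected with PXR and CYP3A4 promoter-luciferase) treated with compounds 24 h at 37C; luciferin-IPA CYP3A4 substrate 3uM final added for 3 h, then One-Glo; luminescence read. qHTS format.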
Chain of Nuclear receptor subfamily 1 group I member 2 (Homo sapiens) (O75469 whole entry, looked up): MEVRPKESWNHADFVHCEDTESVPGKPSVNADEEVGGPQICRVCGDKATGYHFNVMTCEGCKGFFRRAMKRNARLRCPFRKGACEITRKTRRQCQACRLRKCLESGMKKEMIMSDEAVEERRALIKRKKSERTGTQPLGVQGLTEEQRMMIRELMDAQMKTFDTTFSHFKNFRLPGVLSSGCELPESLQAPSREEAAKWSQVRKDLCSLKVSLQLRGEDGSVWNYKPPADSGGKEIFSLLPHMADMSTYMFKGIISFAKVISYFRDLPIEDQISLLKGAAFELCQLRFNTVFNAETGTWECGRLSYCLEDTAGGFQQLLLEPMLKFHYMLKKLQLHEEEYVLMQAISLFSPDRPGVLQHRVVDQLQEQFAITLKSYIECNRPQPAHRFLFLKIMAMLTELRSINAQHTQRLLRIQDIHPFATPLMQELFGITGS

Assay [15] shares this target. Description: Human pregnane X receptor (PXR) activation by small molecules, qHTS assay (AID 1346985). Note: nearly all actives have a fitted effect of over 40% in size. Summed up: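 DPX-2 cells (HepG2 co-transfected with a PXR response element and a CYP3A4-promoter luciferase construct) were seeded at 2,000 per well, rested 5 hr at 37C, then exposed to DMSO-dissolved compounds for 24 hr. Activation was read as luciferase luminescence.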

Chain of Thyrotropin-releasing hormone receptor (Homo sapiens) (P34981 whole entry, looked up): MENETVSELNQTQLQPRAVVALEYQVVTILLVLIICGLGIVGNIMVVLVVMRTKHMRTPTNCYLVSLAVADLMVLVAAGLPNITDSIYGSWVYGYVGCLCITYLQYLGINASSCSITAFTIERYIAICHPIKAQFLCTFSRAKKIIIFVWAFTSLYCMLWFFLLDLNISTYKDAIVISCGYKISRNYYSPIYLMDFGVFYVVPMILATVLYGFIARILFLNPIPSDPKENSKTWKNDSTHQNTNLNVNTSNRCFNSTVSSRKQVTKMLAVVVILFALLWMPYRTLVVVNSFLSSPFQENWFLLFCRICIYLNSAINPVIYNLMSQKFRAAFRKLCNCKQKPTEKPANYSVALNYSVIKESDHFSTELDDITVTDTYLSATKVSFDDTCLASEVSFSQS
Chain of Cytochrome P450 3A4 (Homo sapiens) (P08684 whole entry, looked up): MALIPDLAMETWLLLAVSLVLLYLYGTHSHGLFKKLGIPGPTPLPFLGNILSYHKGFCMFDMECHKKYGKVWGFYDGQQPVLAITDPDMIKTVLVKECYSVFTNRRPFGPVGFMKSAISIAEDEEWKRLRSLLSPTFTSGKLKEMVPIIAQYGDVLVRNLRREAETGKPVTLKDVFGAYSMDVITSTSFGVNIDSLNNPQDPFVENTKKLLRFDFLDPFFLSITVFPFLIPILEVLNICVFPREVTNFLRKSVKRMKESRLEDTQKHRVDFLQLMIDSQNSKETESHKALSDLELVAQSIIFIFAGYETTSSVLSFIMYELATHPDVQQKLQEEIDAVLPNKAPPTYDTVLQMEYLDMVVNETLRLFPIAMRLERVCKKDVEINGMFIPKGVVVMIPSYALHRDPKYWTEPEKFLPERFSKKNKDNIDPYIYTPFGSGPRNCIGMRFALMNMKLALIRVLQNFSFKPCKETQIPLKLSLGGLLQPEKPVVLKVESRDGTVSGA
Chain of Cytochrome P450 2C9 (Homo sapiens) (P11712 whole entry, looked up): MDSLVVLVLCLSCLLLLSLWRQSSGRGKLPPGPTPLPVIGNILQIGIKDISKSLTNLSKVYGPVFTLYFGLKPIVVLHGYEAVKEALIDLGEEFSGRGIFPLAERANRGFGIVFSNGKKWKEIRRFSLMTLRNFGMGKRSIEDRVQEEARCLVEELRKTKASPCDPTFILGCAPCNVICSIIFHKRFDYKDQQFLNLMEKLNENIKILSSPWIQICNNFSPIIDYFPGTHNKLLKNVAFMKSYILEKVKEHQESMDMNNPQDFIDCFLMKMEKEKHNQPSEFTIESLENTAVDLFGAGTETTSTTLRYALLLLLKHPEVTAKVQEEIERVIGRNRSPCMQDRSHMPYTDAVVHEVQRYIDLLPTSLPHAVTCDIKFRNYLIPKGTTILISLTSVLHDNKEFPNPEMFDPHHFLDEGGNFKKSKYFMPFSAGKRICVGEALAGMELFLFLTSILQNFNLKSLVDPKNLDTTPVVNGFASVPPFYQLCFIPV
Chain of Cytochrome P450 1A2 (Homo sapiens) (P05177 whole entry, looked up): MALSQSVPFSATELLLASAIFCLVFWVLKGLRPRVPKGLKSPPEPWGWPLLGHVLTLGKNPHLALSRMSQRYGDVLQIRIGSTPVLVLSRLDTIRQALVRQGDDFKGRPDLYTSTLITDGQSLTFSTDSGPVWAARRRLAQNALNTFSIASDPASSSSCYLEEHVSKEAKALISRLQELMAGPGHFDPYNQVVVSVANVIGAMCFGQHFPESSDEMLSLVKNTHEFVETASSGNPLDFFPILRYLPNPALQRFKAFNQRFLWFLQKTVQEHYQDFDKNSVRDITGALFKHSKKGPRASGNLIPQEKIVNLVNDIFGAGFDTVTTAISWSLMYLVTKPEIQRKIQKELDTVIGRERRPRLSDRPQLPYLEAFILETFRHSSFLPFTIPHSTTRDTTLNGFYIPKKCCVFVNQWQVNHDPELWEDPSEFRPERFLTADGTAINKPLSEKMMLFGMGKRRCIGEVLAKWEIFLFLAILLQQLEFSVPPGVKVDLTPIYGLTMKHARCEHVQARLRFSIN
Chain of Cytochrome P450 2D6 (Homo sapiens) (P10635 whole entry, looked up): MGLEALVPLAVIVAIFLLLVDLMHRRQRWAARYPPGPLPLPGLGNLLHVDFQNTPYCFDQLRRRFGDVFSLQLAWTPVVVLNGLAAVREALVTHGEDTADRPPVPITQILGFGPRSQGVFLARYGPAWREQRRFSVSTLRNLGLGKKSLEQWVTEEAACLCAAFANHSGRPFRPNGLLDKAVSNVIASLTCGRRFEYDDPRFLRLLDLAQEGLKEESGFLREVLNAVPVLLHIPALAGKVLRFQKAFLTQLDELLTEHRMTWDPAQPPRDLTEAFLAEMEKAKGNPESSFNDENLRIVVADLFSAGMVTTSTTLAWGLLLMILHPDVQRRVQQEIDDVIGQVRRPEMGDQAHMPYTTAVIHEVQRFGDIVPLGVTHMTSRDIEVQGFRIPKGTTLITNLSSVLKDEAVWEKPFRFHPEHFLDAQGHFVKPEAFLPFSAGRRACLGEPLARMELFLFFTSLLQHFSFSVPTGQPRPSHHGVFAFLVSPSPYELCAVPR

On to `CC(C)COC(=O)C(C)C`, for which the call in assay [1], in assay [3], in assay [5] and in [6] was inactive. The Potency entry in [2], in assay [4], in [7], in assay [8], in assay [9] and in assay [10] was “inactive” each time.

Take `CC(C=O)Cc1ccc(C(C)C)cc1` (stereo unspecified): the outcome in assay [1], in assay [3], in assay [5] and in assay [6] was inactive. For the same compound, the Potency entry in assay [2], in assay [4], in assay [7], in assay [8], in assay [9] and in assay [10] was “inactive” throughout. For the same compound, the Potency in assay [11] is 50.2 µM (active).

Take `CC(C)CCCCCCN`: the result in assay [1], in [3], in assay [5] and in assay [6] was inactive. The Potency result in assay [2], in [4], in assay [7], in assay [11], in assay [12] and in assay [13] was “inactive” each time. In addition, in assay [10], the Potency entry was “inactive”.

With `NC(=O)c1ncn([C@@H]2O[C@H](CO)[C@@H](O)[C@H]2O)c1O`, the compound was classed as inactive in [1], in assay [3], in [5] and in [6]. The Potency result in assay [2], in assay [4], in assay [14], in assay [15], in assay [11] and in assay [12] was “inactive” in each case. Moreover, the Potency result in assay [13] and in [9] was “inactive” throughout.

`CC(C)(O)C(=O)c1ccc(OCCO)cc1`: the compound was classed as inactive in [1], in assay [3], in [5] and in [6]. Besides, the Potency entry in assay [2], in [4], in assay [7], in assay [8], in assay [11] and in assay [9] was “inactive” each time. Moreover, in assay [10], the Potency entry is “inactive”. Also, the Potency in assay [13] is 35.6 µM (active).

Take `CCCCCN(CCCCC)C(=O)C(CCC(=O)O)NC(=O)c1ccc(Cl)c(Cl)c1` (stereo unspecified): the compound was called inactive in assay [1], in [3], in assay [5] and in assay [6]. Moreover, the Potency result in [2], in [4], in assay [7] and in assay [13] was “inactive” in each case. Also, the results for the Potency in assay [12] and in assay [9] were 2.19 µM (active) and 9.52 µM (active), respectively.

For `COCCOC(=O)CC#N`, the call in [1], in [3], in assay [5] and in [6] was inactive. In addition, the Potency entry in [2], in [4], in assay [7], in assay [8], in assay [12] and in assay [13] was “inactive” throughout. Besides, the Potency result in assay [10] was “inactive”.

For the compound `CCOC(=O)Cn1c(=O)sc2cccc(Cl)c21`, the result in assay [1], in assay [3], in assay [5] and in assay [6] was inactive. Besides, the Potency result in assay [2], in assay [4] and in [9] was “inactive” throughout. For the same compound, the Potency in [7] was 27.3 µM (active); in [11] it was 7.96 µM (active); in assay [12], 10 µM (active); in [13], 5.03 µM (active).

On to `CC(C)c1cccc(O)c1`, for which the result in [1], in assay [3], in assay [5] and in [6] was inactive. Besides, the Potency entry in assay [2], in assay [4], in [7], in assay [8], in [12] and in [9] was “inactive” in each case. Moreover, the Potency result in assay [10] is “inactive”.

Take `CN(C)CCn1nnnc1SCC1=C(C(=O)O)N2C(=O)[C@@H](NC(=O)Cc3csc(N)n3)[C@H]2SC1`: the result in assay [1], in [3], in assay [5] and in [6] was inactive. The Potency entry in [2], in assay [4], in [14], in assay [15], in assay [12] and in [13] was “inactive” throughout. The Potency entry in assay [9] and in assay [10] was “inactive” throughout.
